# Compound activity (PubChem BioAssay)
# NPR1 antag = antagonists of human natriuretic peptide receptor Npr1. P16066. HEK293 hNpr1 GloSensor cGMP, ANP-stimulated luminescence. Potency, µM (top dose mostly 46.3 µM), hits mostly inhibitors. actives 1.6% (n = 76,000). AID 1347048; calls by dose curve; also: nearly all actives have a fitted effect of over 60% in size
#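 Compound pre-incubated 30 min at room temperature on GloSensor-loaded HEK293 cells stably carrying hNpr1 and the pGS-40F cGMP biosensor. Stimulation uses hNppA at 0.1 nM final; luminescence is taken at baseline and 20 min post-agonist.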
# 3T3 cytotox = NIH 3T3 cell cytotoxicity; actives 4.3% (n = 94,000); Potency, µM (titrated, usually from 96.7 µM), usual class: inhibitors; AID 1345082; NIH 3T3 viability, CellTiter-Glo ATP luminescence, 48-72 h; also: nearly all actives have a fitted effect of over 55% in size
#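 Luminescent ATP readout (CellTiter-Glo, 10 min RT) after 48 or 72 hr compound exposure of NIH 3T3 cells seeded at 400 cells/well in 1536-well format; quantitative HTS.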
# GPT2 inh = GPT2 alanine aminotransferase inhibition; actives 0.25% (n = 100,000); Q8TD30; Potency, µM (top dose mostly 57.7 µM), hits mostly inhibitors; AID 1671188; Recombinant GPT2, coupled pyruvate oxidase/HRP Amplex Red fluorescence; also: nearly all actives have a fitted effect of over 60% in size
# Target sequence (Q8TD30 whole entry, looked up): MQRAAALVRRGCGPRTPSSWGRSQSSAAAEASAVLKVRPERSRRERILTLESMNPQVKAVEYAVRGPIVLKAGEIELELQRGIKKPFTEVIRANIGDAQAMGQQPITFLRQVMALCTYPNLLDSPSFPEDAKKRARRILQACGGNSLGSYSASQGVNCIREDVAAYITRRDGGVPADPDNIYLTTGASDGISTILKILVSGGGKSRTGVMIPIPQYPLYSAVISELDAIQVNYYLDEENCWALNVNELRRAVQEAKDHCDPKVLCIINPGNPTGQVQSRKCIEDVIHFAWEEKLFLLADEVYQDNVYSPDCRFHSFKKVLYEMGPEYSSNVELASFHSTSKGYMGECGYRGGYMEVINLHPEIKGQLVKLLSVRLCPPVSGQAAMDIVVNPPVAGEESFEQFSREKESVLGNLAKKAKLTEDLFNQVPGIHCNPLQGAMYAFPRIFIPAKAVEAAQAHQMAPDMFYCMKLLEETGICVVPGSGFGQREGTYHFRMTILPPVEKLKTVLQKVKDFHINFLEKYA
#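 GPT2 10ng/uL, a-KG 250uM, L-Ala 2mM, HEPES pH7.5 + 0.0001% Tween; 30 min RT. Then Amplex mix (PO/HRP/ThPP), 30 min RT dark, fluorescence. AOA 50uM used as positive control.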
# HEK293 tox = cytotoxic compounds in HEK 293 cells. HEK 293 viability, ATP luminescence (CellTiter-Glo), 48-72 h. actives 6.6% (n = 94,000). Potency, µM (top dose mostly 115 µM), actives largely listed as inhibitors; also: nearly all actives have a fitted effect of over 60% in size
#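 qHTS cytotoxicity; HEK 293, 250 cells/well; compound pinned; 48 or 72 hr, 37 degree Celsius, 5% CO2, 95% humidity; CellTiter-Glo, 10 min RT; luminescence (ATP).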
# FLuc inh = inhibitors of firefly (Photinus pyralis) luciferase; P08659; actives 2.5% (n = 76,000); purified P. pyralis luciferase, luminescence, biochemical; Potency, µM (highest dose often 115 µM), most hits filed as inhibitors; also: nearly all actives have a fitted effect of over 65% in size
#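 Inhibitors were tested against purified firefly luciferase in a biochemical, low-substrate format (both substrates at 10uM) and luminescence measured with a CCD imager.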
# A number is an active result; 0 = inactive; ? = inconclusive; - = not tested or not shown. Sampled rows, rich in hits. Any-hit rate of the full collection: about 10%. Unless noted, calls follow the shape of the dose curve; as a rule, active = well fitted curve in the direction sought with a large enough effect; inconclusive = small, poorly fitted or top-dose-only effect, or another doubt; inactive = no such curve, though single readings can be large; an effect the other way counts as inactive or inconclusive.
SMILES,NPR1 antag,3T3 cytotox,GPT2 inh,HEK293 tox,FLuc inh
Cn1ncc2c(C(=O)Nc3cccc(Cl)c3)cc(-c3ccccc3F)nc21,-,0,-,?,-
O=C(Cc1c[nH]c2ncc(-c3ccc(F)cc3)cc12)N1CCOCC1,?,?,0,?,56µM
CC[C@H]1CN(C(=O)c2ccc(F)cc2)CC[C@H]1CC(=O)Nc1nccs1,0,?,0,?,0
Cc1cnc(-c2ccccc2)n1CCNC(=O)C1CCCCC1,-,0,0,0,-
COc1cc(NC(=O)c2cc3c(N4CCCC4)nc(C)cn3n2)cc(OC)c1OC,0,?,0,45µM,0
CCc1ccc(-n2nnnc2N2CCN(C(=O)Nc3ccc(C)c(F)c3)CC2)cc1,-,?,0,?,-
Cc1nc2n(c1C(=O)Nc1cc(-c3ccc(F)cc3)[nH]n1)CCC(Nc1ccc(F)cc1)C2 (centres undefined),0,32µM,0,?,?
Cn1ncc2c(C(=O)NCc3cccc(C(F)(F)F)c3)cc(-c3ccc(C(F)(F)F)cc3)nc21,-,0,-,0,-
CCOc1ccccc1CN1CCC2(CCN([S+](=O)([O-])c3cccs3)CC2)Oc2ccccc21,0,?,0,0,0
COc1ccc(CC(=O)N2CCCN(c3cc(-c4ccccc4)[nH]n3)CC2)cc1,0,0,?,?,0
Cc1nc(CN2C(=O)OC3(CCN(Cc4ccccc4F)CC3)C2(C)c2ccccc2)cs1 (centres undefined),0,0,0,?,0
CNC(=O)c1cc(C2CC2)nc2onc(C3CCN(C(=O)Cc4ccccn4)C3)c12 (centres undefined),-,0,-,0,-
COc1ccc(F)cc1-c1ccc(CN2CCCCC2C(=O)NCc2ccc(Cl)cc2)cc1 (centres undefined),-,?,-,14µM,-
CC(=O)OC1C(O)C(C)=C(CCC(C)CC(=O)O)C2(C)CCCC(C)(C)C12 (centres undefined),-,-,0,-,-
COCCCNC(=O)c1cnc2c(c1)N(C(=O)Cc1ccc(C(C)C)cc1)CCC2,0,0,0,71µM,0
COc1cccc(CNC(=O)c2cn3cc(-c4cccnc4)sc3n2)c1,-,?,0,0,-
C[S+](=O)([O-])c1ccc(-c2cnc3[nH]cc(CC(=O)N4CCOCC4)c3c2)cc1,0,45µM,0,0,0
COC1CN(c2cccc(F)c2)C12CCN(S(=O)(=O)c1cccs1)CC2 (centres undefined),-,?,0,17.8µM,-
O=C(Cc1c[nH]c2ccccc12)N1CCCN(c2cc(-c3ccc(Cl)cc3)[nH]n2)CC1,?,35µM,?,45µM,0
CC(C)C[C@@H]1N[C@H](C(=O)NCc2ccc(C#N)cc2)Cc2c[nH]c3cccc1c23,0,25.1µM,0,56.2µM,0
O=C1CCN(CC(O)Cc2ccccc2)c2ccc(F)cc2CN1Cc1ccccc1 (centres undefined),-,?,-,32µM,-
COc1ccccc1Nc1ncc2c(n1)CN(C(=O)c1cc3ccccc3n1C)CCN2,0,?,0,71µM,0
O=C(NCCN[S+](=O)([O-])c1ccccc1)c1cccc(-c2ccsc2)c1,-,?,0,50µM,-
O=C(Nc1cnc(-c2cccc(Cl)c2)nc1)C1CCCO1 (centres undefined),?,0,0,?,2.8µM
COc1ccccc1CNC(=O)C1CN(C)C(=O)N1 (centres undefined),-,0,0,0,-
SMILES,NPR1 antag,3T3 cytotox,GPT2 inh,HEK293 tox,FLuc inh
CN(Cc1ccccc1)C(=O)C[C@@H]1CCNC[C@@H]1Cc1cc(COc2ccccc2)on1,0,28µM,0,50µM,0
COC1CN(c2cccc(F)c2)C12CCN(C(=O)CC1CCCCC1)CC2 (centres undefined),0,?,0,44.7µM,0
CCOC(=O)CNC(=O)N1CCC(N2C(=O)C3(CCCCC3)C2c2ccncc2)CC1 (centres undefined),0,0,0,0,0
CSc1ccc(-c2cccc(C(=O)NCC(=O)NCCc3ccc(F)cc3)c2)cc1,-,0,0,?,-
COc1ccc(-c2ccc3c(n2)CN(CCOc2ccccc2)C(=O)CO3)cc1,?,?,0,?,0
CCCN1C(=O)CCc2cc(NC(=O)c3ccc4c(c3)OCO4)ccc21,0,?,0,45µM,32µM
O=C(Nc1cccc(C(F)(F)F)c1)c1nc2c(o1)CCN(Cc1cnc[nH]1)CC2,0,?,0,?,39.8µM
CCN1C(=O)CCN(C(=O)c2ccnn2CC)CC12CCOCC2,-,0,0,0,-
c1csc(CNC[C@H]2Cn3cc(-c4ccc5c(c4)OCCCO5)nc3CO2)n1,0,0,0,0,?
Cc1ccc(C(=O)Nc2noc3ccccc23)cc1,-,-,0,-,-
COc1cc(OC)cc(C(=O)NC2CCN(c3cc(-c4ccc(F)cc4)[nH]n3)CC2)c1,0,35.5µM,0,?,0
Cc1noc(C)c1[S+](=O)([O-])N1CCN(Cc2ccccc2-c2cccnc2)CC1,-,?,0,?,-
COc1ccccc1CCNC(=O)C1CC(c2ccccc2)CN(C(=O)C2CC2)C1 (centres undefined),0,?,0,31.6µM,0
COC(=O)[C@@H]1Cc2c([nH]c3ccccc23)[C@H]2C[C@@H](NCc3cccnc3)C[C@@H](c3ccc(F)c(F)c3)N21,0,?,0,25µM,0
COc1cccc(C(=O)N2CC(Oc3ccc(-c4nc(-c5ccccc5)no4)cc3)C2)c1,0,?,0,22µM,0
COc1ccccc1Nc1ccnc(N2CCCC(C(=O)NCCSC)C2)n1 (centres undefined),-,?,0,?,-
COc1ccc(C(=O)N2CCc3nc(-c4ccccc4)nc(-c4ccc(Cl)cc4)c3C2)cc1,-,?,0,22µM,-
COc1ccccc1-c1cccc(CN2CCCC(C(=O)NC3CC3)C2)c1 (centres undefined),-,?,0,?,-
COc1ccc(F)cc1-c1cccc(C(=O)NCCNC(=O)c2ccccc2F)c1,-,?,0,40µM,-
Cn1ncc2c(C(=O)NCc3ccc(C(F)(F)F)cc3)cc(-c3ccccc3C(F)(F)F)nc21,-,?,-,18µM,-
COC[C@@H]1[C@H](C(=O)NCCc2c[nH]c3ccc(OC)cc23)CCC(=O)N1C,-,0,0,0,-
O=C(Cc1cccs1)N1CCCN(c2cc(-c3ccc(Br)cc3)[nH]n2)CC1,?,35µM,?,45µM,0
COCCCNC(=O)C1CCCCN1Cc1ccc(-c2ccsc2)cc1 (centres undefined),-,?,0,?,-
O=c1c2nc(OCc3ccc(F)cc3)ccc2ncn1C1CC1,0,?,0,?,0
NC(=O)c1cccc(-c2ccc3c(n2)CN(Cc2nc4ccccc4s2)C(=O)CO3)c1,0,?,0,79.4µM,0
CN(C)C(=O)N1CCCC(c2nc(CCOCC3CCCC3)no2)C1 (centres undefined),-,0,0,?,-
CN(Cc1cccnc1)C1CCCc2ccccc21 (centres undefined),0,?,0,56µM,0
